Source: PubChem
ADAM10 inh – inhibits human ADAM10 | AID 720582 | 0.62% of 370,000 active | inhibition, % at 7 µM | O14672 | recombinant ADAM10, EDANS/DABCYL FRET peptide cleavage, 3 h;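 active = inhibition above a per-campaign cutoff equal to the mean of compounds falling between control-based bounds plus 3 SD, cut at about 20% in these data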;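 note: 0% = DMSO wells while the 100% control is not disclosed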
Target sequence (O14672 214-748 limits assumed): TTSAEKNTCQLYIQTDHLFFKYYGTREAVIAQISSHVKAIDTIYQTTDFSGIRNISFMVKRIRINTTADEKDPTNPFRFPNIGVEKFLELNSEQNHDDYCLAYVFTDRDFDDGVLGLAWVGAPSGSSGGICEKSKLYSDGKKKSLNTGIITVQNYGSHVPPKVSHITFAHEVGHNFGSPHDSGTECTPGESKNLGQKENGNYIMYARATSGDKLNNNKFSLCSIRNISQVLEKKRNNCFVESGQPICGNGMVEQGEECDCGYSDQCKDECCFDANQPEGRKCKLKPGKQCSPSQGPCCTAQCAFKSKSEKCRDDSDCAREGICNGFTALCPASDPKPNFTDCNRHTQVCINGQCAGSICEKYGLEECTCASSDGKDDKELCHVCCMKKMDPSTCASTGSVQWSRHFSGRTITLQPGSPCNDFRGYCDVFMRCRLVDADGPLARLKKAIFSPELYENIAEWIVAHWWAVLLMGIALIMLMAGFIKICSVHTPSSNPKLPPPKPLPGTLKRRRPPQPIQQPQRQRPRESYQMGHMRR
GC-A act – GC-A (human) enzyme activation; 0.14% of 370,000 active; activation, % at 10 µM; HEK293 GC-A cells, cGMP TR-FRET, EC30 ANP; 0% at EC30 ANP, 100% saturating ANP; in the data active = activation above about 40%
ADAM17 inh – inhibits human ADAM17. AID 720648. 0.83% of 370,000 active. inhibition, % at 6.95 µM. P78536. recombinant ADAM17, EDANS/DABCYL FRET peptide cleavage;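 active = inhibition above the mean of compounds lying between control limits plus 3 SD, set per campaign, cut at about 8.5% in these data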;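 note: 0% = DMSO-only wells as the low control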
GC-B act – GC-B (human) receptor activation; HEK293-GC-B cells, CNP EC30, cGMP TR-FRET; 0% at EC30 CNP, 100% saturating CNP; activation, % at 10 µM; 0.11% of 370,000 active; AID 1920062;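 active = activation at 10 µM reaching about 35% in either raw or pattern-adjusted values, limit read from the data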
KLK7 zymogen act – activators of human kallikrein-7 zymogen. P49862. purified proKLK7, EDANS-DABCYL substrate fluorescence; 100% is mature enzyme control, 0% vehicle. activation, % at 7 µM. 0.9% of 370,000 active. AID 652039;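 active = activation above the mean of all tested compounds plus 3 SD, computed per campaign excluding outliers beyond control limits, cut at about 13% in these data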
ADAM10 confirm – human ADAM10 inhibition, confirmation. shares compounds with ADAM10 inh. ADAM10 QFRET peptide cleavage, EDANS fluorescence. inhibition, % at 6.95 µM. 1% of 2,100 active. AID 743208;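 active = inhibition above about 20% chosen separately for each screening run, limit read from the data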;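 note: 0% = DMSO wells and 100% = marimastat wells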
ADAM17 ctr – inhibits human ADAM17 in ADAM10 exosite counter-screen. shares compounds with ADAM10 inh. inhibition, % at 6.95 µM. ADAM17 QFRET peptide cleavage, EDANS fluorescence. 0.5% of 2,100 active. AID 743214;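 active = mean triplicate inhibition above the solvent-only control wells' mean plus 3 SD, cut at about 12% in these data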;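 note: 0% = DMSO wells and 100% = marimastat wells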
* marks the source's active call; other numbers are inactive results; i = inactive; / = no result given. In the library only some 2.2% were active in any assay of this set; here they are far more common.

SMILES	ADAM10 inh	GC-A act	ADAM17 inh	GC-B act	KLK7 zymogen act	ADAM10 confirm	ADAM17 ctr
CC(=O)N1CCc2cc(S(=O)(=O)NCCC(=O)NCc3ccc(Cl)cc3)ccc21	1	-3	0	-13	1	/	/
CCN(CC)c1nc(N2CCN(CCO)CC2)nc2ccccc12	-2	9	-2	-4	0	/	/
COc1cc(S(=O)(=O)NCc2ccccn2)ccc1Cl	9	2	2	0	0	/	/
Cc1ccc(S(=O)(=O)NC2c3cccc4cccc(c34)C2Sc2nc(C)cc(C)n2)cc1 (stereo not given)	20*	-10	7	-7	-1	8	2
N#Cc1c(N)n(CCOC(=O)c2cccc(Br)c2)c2nc3ccccc3nc12	-268	-6	-85	-10	-22	/	/
Cn1c(=O)c2cc(NC(=O)Nc3ccccc3)ccc2n1Cc1ccccc1	i	10	i	9	-1	/	/
O=C(Nc1ccc2nsnc2c1)C1CC1	-292	2	-90	5	8	/	/
O=S(=O)(NCc1cccc(C(F)(F)F)c1)NCc1ccccc1F	20*	-2	4	5	0	1	0
Cc1cc(N2CCCC2)ccc1/C=C1\NC(=S)N(C)C1=O	25*	-1	4	-1	0	2	0
CCOC(=O)N1C(=O)C[C@](Sc2ccc(OC)cc2)(C(=O)N2CCCC2)[C@H]1c1ccc(OC)cc1	-4	-4	-2	0	1	/	/
COc1ccccc1NC(=O)OC1CCC12CCCCC2 (stereo not given)	-11	-2	-3	1	0	/	/
COc1ccc(-c2n[nH]c(C)c2-c2ccc(Cl)cc2)c(O)c1	20*	7	8	1	0	5	3
CC(C)c1ccc(OCC(=O)NCc2ccccc2)cc1	78*	2	0	5	0	0	0
CC(C)N1C(=O)C(Cc2nc3ccccc3c(=O)n2-c2ccccc2)c2ccccc21 (stereo not given)	86*	-30	2	-15	0	3	1
Cc1sc2ncnc(N3CCC(C(=O)NNC(=O)COc4ccccc4Cl)CC3)c2c1C	26*	-22	0	-17	0	3	2
COC(=O)[C@]12C[C@H](CC(=O)N3CCN(C(=O)c4ccco4)CC3)C(=O)N(Cc3ccco3)C1=C[C@H](C(C)C)O[C@@H]2C1CC1	-10	0	-3	2	0	/	/
C=CCN1[C@H](C)COc2cc(N3CCCC3)ccc2S1(=O)=O	-2	-3	-1	-3	0	/	/
Cc1ccc2c(c1)NC(=O)[C@@]1(C)[C@@H](c3ccccc3)[C@H]3COc4ccccc4[C@@H]3N1C2=O	27*	-1	4	2	0	10	3
C/C=C/COC(=O)c1[nH]c2c(c1C)C(=O)CC(c1ccc(N(C)C)cc1)C2 (stereo not given)	65*	4	5	-3	0	6	1
CCS(=O)(=O)c1ccc2oc(Nc3ccc(C(C)(C)C)cc3)nc2c1	24*	-2	6	-1	0	1	0
C[C@H]1COc2cc(Br)ccc2S(=O)(=O)N1Cc1cn(Cc2ccc(C(F)(F)F)cc2)nn1	-3	-11	-4	-2	0	/	/
COc1ccc([C@H]2OC(=O)C[C@H]2C(=O)N2CCN(c3ccccc3Cl)CC2)cc1OC	-8	-23	0	-27	-1	/	/
COC(=O)[C@]12C[C@H](CC(=O)NCCC(C)C)C(=O)N(CCc3ccc(OC)c(OC)c3)C1=C[C@H](C(C)C)O[C@@H]2C1CC1	-2	6	-2	6	0	/	/
Cc1ccccc1Cn1ccc(NC(=O)c2cnn3c2NC(c2ccccc2)CC3C(F)(F)F)n1 (stereo not given)	21*	-8	5	8	0	4	1
CCOC(=O)[C@@]12CN(C(=O)OC(C)(C)C)CC=C1N(Cc1ccc(OC)cc1)C(=O)[C@H]2CC(=O)NCCc1ccccc1OC	5	-2	2	-4	0	/	/
SMILES	ADAM10 inh	GC-A act	ADAM17 inh	GC-B act	KLK7 zymogen act	ADAM10 confirm	ADAM17 ctr
Cc1ccc(Cc2c(-c3ccc(F)cc3)nc3cc(C)ccn23)cc1	-194	21	-51	29	0	/	/
COCCn1c(SCC(=O)N2CCCC2)nc2c(c1=O)SCC2	21*	-1	7	3	1	6	1
O=C(CC1CCCC1)N1CC[C@H]2[C@H](CCCN2Cc2ccc(F)cc2)C1	2	2	-2	1	0	/	/
O=C(N/N=C/c1cn(-c2cccs2)nc1-c1ccccc1)c1ccccc1Cl	20*	-2	8	-2	-4	14	5
COc1ccc(N2CCN(Cc3nc(N)nc(Nc4ccc(C)c(Cl)c4)n3)CC2)cc1	21*	-3	5	4	1	1	0
CCCCNC(=O)C[C@H]1C[C@@]2(C(=O)OC)C(=C[C@H](COCc3ccccc3)O[C@@H]2C)N(Cc2ccco2)C1=O	-7	4	-5	2	0	/	/
CCOC(=O)c1c(NC(=O)CSc2n[nH]c(-c3ccco3)n2)sc(C)c1C	22*	1	4	-1	0	0	0
CC(C)(C)OC(=O)N1CCC(N[C@@H](Cc2c[nH]c3ccccc23)C(=O)NCC(c2ccccc2)c2ccccc2)(C(=O)NC2CCCCC2)CC1	14	-4	6	1	/	/	/
O=C(Cc1ccccc1)NCCSCc1ccc(Cl)cc1	-5	-11	1	-8	1	/	/
CCCCNS(=O)(=O)CC1NCc2ccc(C)cc21 (stereo not given)	-4	-2	-2	-4	-1	/	/
CCOC(=O)CC[C@H]1CC[C@]2(CCCN(C(=O)c3cccnc3)C2)O1	0	0	-1	7	0	/	/
Cc1ccc(S(=O)(=O)N2[C@@H](c3ccc(Cl)cc3)C(C(=O)O)=CC[C@H]2c2ccc(C(C)C)cc2)cc1	21*	-5	1	3	0	1	0
O=C(O)c1ccccc1/C=N/NC(=S)NC1CCCCC1	23*	1	2	4	0	4	1
O=c1oc2ccccc2cc1-c1ccccc1	-284	1	-94	-3	0	/	/
O=C1C=C(c2ccc3ncccc3c2)C[C@@H](c2ccc(Cl)cc2)C1	20*	2	5	1	0	2	0
